Screens as filed in PubChem.
PPARg SRC-2 ag = PPARgamma-driven SRC-2 recruitment agonism. P37231. PPARgamma LBD-SRC-2 recruitment, biochemical. activation, % at 8 µM. 200,000 tested, 0.34% active. AID 1032; in the data active = activation above about 22%;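 note: 0% = vehicle and 100% = reference agonist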
Target sequence (P37231 whole entry, looked up, the tested form may be a part): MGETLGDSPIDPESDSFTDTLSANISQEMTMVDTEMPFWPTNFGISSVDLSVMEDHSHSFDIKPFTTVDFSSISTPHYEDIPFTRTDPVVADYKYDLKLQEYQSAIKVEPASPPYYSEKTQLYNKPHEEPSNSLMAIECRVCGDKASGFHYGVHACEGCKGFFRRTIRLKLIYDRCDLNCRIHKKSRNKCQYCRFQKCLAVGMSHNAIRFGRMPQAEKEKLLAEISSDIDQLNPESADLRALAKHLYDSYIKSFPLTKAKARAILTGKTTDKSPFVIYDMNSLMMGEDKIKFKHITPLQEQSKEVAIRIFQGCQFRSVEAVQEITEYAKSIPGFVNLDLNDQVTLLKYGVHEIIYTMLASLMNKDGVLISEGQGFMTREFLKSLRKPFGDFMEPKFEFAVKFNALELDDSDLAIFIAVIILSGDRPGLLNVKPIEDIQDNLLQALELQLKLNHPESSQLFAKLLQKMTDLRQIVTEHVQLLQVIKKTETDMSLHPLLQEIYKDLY
TR-FRET SRC-2 ct = counter-screen for PPARgamma SRC-2 recruitment agonists: TR-FRET artefact | TR-FRET ratio at 8 µM | stronger effect = higher value | 200,000 tested, 0.4% active
PPARg SRC3 recr = promotes SRC-3 coactivator recruitment by human PPARgamma; P37231; biochemical PPARgamma/SRC-3 coactivator recruitment assay; activation, % at 8 µM; 200,000 tested, 0.26% active; AID 731; in the data active = activation above about 23%;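 note: 0% = DMSO and 100% = reference agonist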
SRC3 TRFRET art = flags TR-FRET format artefacts in PPARgamma SRC-3 recruitment agonist screen; AID 1048; TR-FRET ratio at 8 µM; TR-FRET artefact counter-screen, PPARgamma/SRC-3 format; stronger effect = higher value; 99,000 tested, 0.39% active
SRC1 TRFRET art = TR-FRET artefact, counter-screen to PPARgamma/SRC-1 agonist assay; TR-FRET ratio at 8 µM; 99,000 tested, 0.34% active; AID 1051; TR-FRET detection artefact counter-screen, emission ratio; stronger effect = higher value; in the data active = TR-FRET ratio above about 2300
PPARg SRC1 recr = agonists of human PPARgamma SRC-1 coactivator recruitment; PPARgamma-SRC-1 coactivator recruitment biochemical assay; AID 631; 200,000 tested, 0.41% active; activation, % at 8 µM; P37231; in the data active = activation above about 19%;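 note: 0% = DMSO and 100% = reference agonist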
The depositor's hits bear a star; nt = no result given. Shown are actives, neighbours in structure and some others; about 0.9% of the full set was active somewhere. Cut-off read from the data, not from the text of the source, unless noted: active = TR-FRET ratio above about 2000; inactive = the rest.

SMILES	PPARg SRC-2 ag	TR-FRET SRC-2 ct	PPARg SRC3 recr	SRC3 TRFRET art	SRC1 TRFRET art	PPARg SRC1 recr
CCOc1ccccc1-c1nn2c(Cc3ccccc3)nnc2s1	7	1623	-1	1550	1824	5
Cc1cc(C)n(C(=O)CCC(=O)Nc2ccc(C)c(C)c2)n1	4	1418	0	nt	nt	-10
COc1ccc(NC(=O)COC(=O)c2cccc(S(=O)(=O)N(C)C)c2)cc1	-3	1513	2	1754	2141	24*
Cc1cc2ccccc2n1CCNC(=O)Cc1ccccc1	0	1639	8	nt	nt	10
Cc1cc2nc(-c3ccc(SCC(=O)Nc4ccc(S(=O)(=O)NC5CC5)cc4)nc3)[nH]c2cc1C	10	2456*	3	3182*	2422*	13
O=C(CCNC(=O)c1ccc([N+](=O)[O-])cc1)Nc1ccc(N2CCOCC2)cc1N1CCOCC1	5	1732	-3	1672	2042	4
COc1ccc(C2C(C(C)=O)=C(O)C(=O)N2c2nc3ccccc3s2)cc1OC (stereo unspecified)	16	1810	9	2067*	1870	5
Cc1onc(-c2c(Cl)cccc2Cl)c1C(=O)N1C=CC(C(F)(F)F)=NCC1	10	1675	10	nt	nt	4
CCOC(=O)c1c(/N=C/c2ccc(C)cc2O)sc2c1CCC2	3	1649	4	1509	1846	1
Cc1cccc(NC(=O)CNC(=O)COc2ccc(C(=O)c3ccc(F)cc3)cc2)c1C	1	1480	3	1628	1970	3
O=C(N/N=C/c1ccc([N+](=O)[O-])o1)c1cc(-c2ccc(-c3ccccc3)cc2)nc2ccccc12	-4	1407	-3	1306	1568	7
Cc1ccc(S(=O)(=O)NC(=O)COc2ccccc2)cc1	0	1758	6	1472	2230	21*
CSc1ncccc1C(=O)OCC(=O)c1ccc(Br)s1	15	1749	16	3227*	2355*	11
CC(C)(C)C1CCc2c(sc(NC(=O)CSc3nnc(-c4ccccc4)o3)c2C#N)C1 (stereo unspecified)	-2	1982*	4	1823	2157	3
COc1ccc2c(C)cc(SCC(=O)c3ccc4c(c3)OCO4)nc2c1	-3	3035*	15	nt	nt	13
Cc1ccc(S(=O)(=O)N2CCCCC2)cc1NC(=O)CSc1ncnc2ccccc12	-2	1581	4	1694	1882	2
O=C1c2ccccc2CC1Sc1nnc(-c2ccncc2)o1 (stereo unspecified)	1	1537	-4	nt	nt	-9
O=C(CSc1nnc(-c2ccc(F)cc2)c2ccccc12)Nc1ccccc1Cl	8	1884	-1	2763*	1880	2
CCN(C(=O)COC(=O)c1cc(-c2ccccc2)nc2ccc(Br)cc12)C1CCS(=O)(=O)C1 (stereo unspecified)	4	1887	10	2241*	2327*	16
CCOC(=O)C1CCN(C(=O)CSc2ccccc2Cl)CC1	3	1445	3	1667	1902	21*
COc1ccc(-c2c(C#N)c(C)nc3c2C(=O)c2ccccc2-3)cc1	-2	1442	-14	nt	nt	24*
Cc1cc2c(c(C)nn2-c2ccccc2)c(=O)o1	11	1497	-2	nt	nt	-6
CCOc1ccc(NC(=O)Nc2cc(-c3ccccc3)sc2C(=O)OC)cc1	1	1494	-1	1594	1837	5
COc1ccc(C)cc1S(=O)(=O)N(C)CC(=O)N1CCCCCC1	8	1670	-2	nt	nt	0
CCn1cc(SCC(=O)N2CCOCC2)c2ccccc21	9	1544	9	nt	nt	1
SMILES	PPARg SRC-2 ag	TR-FRET SRC-2 ct	PPARg SRC3 recr	SRC3 TRFRET art	SRC1 TRFRET art	PPARg SRC1 recr
O=C(CSCC(=O)N1CCCCC1)Nc1nc(-c2ccccc2)c(-c2ccccc2)s1	8	1498	8	2244*	2010	4
O=C(O)c1ccc(Cl)c(S(=O)(=O)Nc2ccccc2N2CCOCC2)c1	2	1664	3	1665	1624	-3
C=CCC1Cc2c(Br)cccc2C(CC=C)N1 (stereo unspecified)	5	2035*	2	1570	2057	3
CCCCOC(=O)CN1C(=O)c2ccc(C(=O)OCCCC)cc2C1=O	0	1403	-7	nt	nt	-2
Nc1ccc(-c2cn3cccnc3n2)cc1	9	1474	12	2118*	1719	1
O=C1Nc2ccc(Cl)cc2C12Nc1ccccc1-c1nnc(SCc3ccccc3F)nc1O2 (stereo unspecified)	18	1786	11	1748	2406*	14
CSc1ccc(C(=O)C2CCCN(C(=O)c3csc(C(C)=O)c3)C2)cc1 (stereo unspecified)	5	1596	-5	1355	1442	-6
Cc1ccc2c(c1)sc(=NC(=O)c1cccs1)n2C	-1	1499	6	3246*	2965*	7
O=S(=O)(c1ccc(Cl)cc1)N1CCCC1c1nc(-c2ccc(Cl)cc2)no1 (stereo unspecified)	3	1734	11	nt	nt	5
COc1ccc(-c2cc(C(=O)Nc3c(C)n(C)n(-c4ccccc4)c3=O)no2)cc1	1	1523	2	1692	1702	1
COc1ccc(NCCNc2ccc(OC)cc2)cc1	2	1802	4	nt	nt	20*
CCCCN1C(=O)Cc2c1nc(N)c1c(N)nc(N(CCC)CCC)c(C#N)c21	0	1583	3	nt	nt	6
Fc1ccc(-c2n[nH]c(=S)n2-c2ccc3c(c2)OCCO3)cc1	19	1992*	20	2239*	2494*	19
Cc1cc([N+](=O)[O-])ccc1N=Nc1c(N)[nH]n(-c2ccccc2)c1=O	3	1291	6	1687	2323*	-2
O=C(CSc1ncccc1-c1nc2ccccc2[nH]1)N1CCc2ccccc21	-8	2650*	2	3407*	2802*	5
COc1cc2[nH]c(=S)n(NC(=O)c3ccccc3)c(=O)c2cc1OC	20	2013*	20	nt	nt	16
COc1cc2[nH]c(=S)nc(NCCc3ccc(C)cc3)c2cc1OC	24*	1959	16	2231*	2432*	21*
CCc1ccc(N(C(=O)c2csnn2)C(C(=O)NC(C)(C)C)c2cccnc2)cc1 (stereo unspecified)	23*	2266*	-2	1691	1763	0
O=[N+]([O-])c1ccc(/C([O-])=C(/C(=S)NCc2ccco2)[n+]2ccccc2)cc1	-4	1515	5	1264	1753	-7
CC(C)(C)c1nnc(NC(=O)CN2C(=O)C3C4C=CC(C4)C3C2=O)s1 (stereo unspecified)	-11	1429	36*	nt	nt	0
CN1/C(=C\C(=O)CSc2nnc(NCc3ccccc3)s2)C(C)(C)c2ccccc21	-3	1667	2	2062*	1935	12
Cc1cc(-c2ccccc2)c(C#N)c(=S)[nH]1	4	1589	9	1876	1980	1
CC1=NNC(=O)C1CC(=O)N/N=C(\C)c1ccco1 (stereo unspecified)	6	1775	2	1454	2343*	2
CC(=O)c1c(C)[n+]([O-])c2ccc3c(non3O)c12	7	1981*	-1	1809	1946	7
O=c1cc(CO)occ1OCc1c(F)cccc1Cl	6	1417	5	1479	1677	12
O=C(c1cnc(-c2ccc(Cl)cc2)s1)c1ccc(Cl)cc1Cl	3	1430	36*	nt	nt	12
